These results are taken from PubChem BioAssay (EPA / NIEHS).

The nature of assay [1]: Tanguay_ZF_120hpf_AXIS_legacy: (Legacy) Oregon State University Tanguay Lab 120 Hour Post-fertilization zebrafish Assay for Body Axis Malformation (AID 2283635).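 For AC50: potency for an increased fraction of larvae scored with body axis malformation.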 In a few lines:
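Chorion is removed with pronase at 4 hpf, then single 6 hpf embryos are dosed (final DMSO 0.64%) and held statically at 28C in sealed, foil-covered plates. At 120 hpf body axis malformation is recorded as present or absent.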

The nature of assay [2]: Tanguay_ZF_120hpf_EYE_legacy: (Legacy) Oregon State University Tanguay Lab 120 Hour Post-fertilization zebrafish Assay for Eye Malformation (AID 2283636). In a few lines:
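Dechorionated wild-type Tropical 5D zebrafish embryos were exposed statically from 6 hpf, one per well, to 120 hpf at 28C in sealed, foil-covered plates with 0.64% DMSO. Eye malformation was scored present/absent by brightfield microscopy against DMSO controls.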

A short description of assay [3]: Tanguay_ZF_120hpf_SNOU_legacy: (Legacy) Oregon State University Tanguay Lab 120 Hour Post-fertilization zebrafish Assay for Snout Malformation (AID 2283637). An outline of the steps:
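Tropical 5D wild-type zebrafish embryos, dechorionated with pronase at 4 hpf, were exposed singly from 6 hpf to 120 hpf statically at 28C in 0.64% DMSO. Snout malformation was scored present/absent by brightfield microscopy, fitted against DMSO.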

Assay [4] in a line: Tanguay_ZF_120hpf_JAW_legacy: (Legacy) Oregon State University Tanguay Lab 120 Hour Post-fertilization zebrafish Assay for Jaw Malformation (AID 2283638).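 For AC50: active means more embryos with jaw malformation than DMSO controls.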 In a few lines:
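Steps: dechorionate 4 hpf embryos (pronase); plate 1/well at 6 hpf; add test chemical, 0.64% DMSO final; seal, cover, hold at 28C statically to 120 hpf; score jaw defect presence/absence microscopically. Dead embryos not scored.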

The nature of assay [5]: Tanguay_ZF_120hpf_OTIC_legacy: (Legacy) Oregon State University Tanguay Lab 120 Hour Post-fertilization zebrafish Assay for Otic Vesicle Malformation (AID 2283639). An outline of the steps:
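Tropical 5D wild-type zebrafish embryos statically exposed in 0.64% DMSO at 28C until 120 hpf; 5uM trimethyltin chloride as positive control. Otic vesicle malformation scored present/absent by brightfield; dead embryos not scored; gain fitted versus DMSO.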

Assay [6] can be described thus: Tanguay_ZF_120hpf_PE_legacy: (Legacy) Oregon State University Tanguay Lab 120 Hour Post-fertilization zebrafish Assay for Pericardial Edema (AID 2283640).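 For AC50: potency for increased incidence of pericardial edema versus DMSO baseline.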 An outline of the steps:
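Embryos from wild-type 5D adults were staged, then dosed in 0.64% DMSO. They were kept sealed in the dark at 28C until 120 hpf. Pericardial edema was then recorded as present or absent.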

Assay [7] can be described thus: Tanguay_ZF_120hpf_BRAI_legacy: (Legacy) Oregon State University Tanguay Lab 120 Hour Post-fertilization zebrafish Assay for Brain Malformation (AID 2283641). In a few lines: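 Wild-type 5D larvae, static waterborne exposure to 120 hpf, 28C, 0.64% v/v DMSO. Brightfield scoring of brain defects, binary; dead embryos excluded. Positive ctrl 5uM trimethyltin chloride.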

The nature of assay [8]: Tanguay_ZF_120hpf_SOMI_legacy: (Legacy) Oregon State University Tanguay Lab 120 Hour Post-fertilization zebrafish Assay for Somite Malformation (AID 2283647). In a few lines: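 Read-out: presence or absence of somite malformation in 120 hpf larvae, gain-of-signal relative to DMSO baseline. Embryos lacked chorion (pronase, 4 hpf) and were exposed statically from 6 hpf at 28C; dead larvae not scored.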

Assay [9] in a line: Tanguay_ZF_120hpf_PFIN_legacy: (Legacy) Oregon State University Tanguay Lab 120 Hour Post-fertilization zebrafish Assay for Pectoral Fin Malformation (AID 2283648).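 Note: each larva judged yes or no for fin defect by brightfield with dead larvae skipped.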 In a few lines: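 Tropical 5D wild-type embryos, dechorionated with pronase at 4 hpf, were placed singly in wells at 6 hpf and statically exposed until 120 hpf at 28C, sealed and dark, with 0.64% (vol/vol) final DMSO; pectoral fin malformation scored present/absent.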

Assay [10] can be described thus: Tanguay_ZF_120hpf_CFIN_legacy: (Legacy) Oregon State University Tanguay Lab 120 Hour Post-fertilization zebrafish Assay for Caudal Fin Malformation (AID 2283649). In a few lines: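 Binary presence or absence of caudal fin malformation at 120 hpf, read by brightfield microscopy, with DMSO as baseline. Larvae came from 5D wild-type embryos exposed statically from 6 hpf at 28C after pronase dechorionation.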

Assay [11] is described as follows: Tanguay_ZF_120hpf_CIRC_legacy: (Legacy) Oregon State University Tanguay Lab 120 Hour Post-fertilization zebrafish Assay for Circulatory Malformation (AID 2283651). An outline of the steps:
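Dechorionated wild-type 5D zebrafish embryos, one per well, statically exposed from 6 to 120 hpf at 28C with 0.64% DMSO; circulatory malformation scored present/absent by brightfield microscopy at 120 hpf, dead embryos excluded.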

A short description of assay [12]: Tanguay_ZF_120hpf_SWIM_legacy: (Legacy) Oregon State University Tanguay Lab 120 Hour Post-fertilization zebrafish Assay for Swim Bladder Malformation (AID 2283654).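 Note: swim bladder malformation in each larva scored yes or no under brightfield.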 In a few lines: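 Dechorionated Tropical 5D wild-type embryos, placed singly from 6 hpf, were statically exposed at 28C to 120 hpf with 0.64% DMSO final; swim bladder malformation was scored present/absent by brightfield microscopy, gain of signal relative to DMSO controls.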

Assay [13] is described as follows: Tanguay_ZF_120hpf_TRUN_legacy: (Legacy) Oregon State University Tanguay Lab 120 Hour Post-fertilization zebrafish Assay for Truncated Body (AID 2283655). An outline of the steps:
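Truncated body is recorded as a binary endpoint at 120 hpf by brightfield imaging of wild-type 5D larvae. Exposure runs statically from 6 hpf at 28C with 0.64% DMSO; embryos dying earlier are not scored.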

The nature of assay [14]: Tanguay_ZF_120hpf_NC_legacy: (Legacy) Oregon State University Tanguay Lab 120 Hour Post-fertilization zebrafish Assay for Notochord and Tail Malformation (AID 2283656). An outline of the steps:
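Dechorionated Tropical 5D wild-type zebrafish embryos, one per well from 6 hpf, statically exposed to 120 hpf at 28C in 0.64% DMSO final. Notochord distortion scored present/absent by brightfield; dead embryos excluded.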

Assay [15] can be described thus: Tanguay_ZF_120hpf_PIG_legacy: (Legacy) Oregon State University Tanguay Lab 120 Hour Post-fertilization zebrafish Assay for Pigmentation Malformation (AID 2283650). An outline of the steps:
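Tropical 5D wild-type zebrafish embryos, dechorionated with pronase at 4 hpf, were exposed singly from 6 hpf to 120 hpf statically at 28C in sealed, dark plates with 0.64% DMSO; pigmentation scored present/absent by brightfield microscopy, fitted against DMSO.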

Assay [16] relates to Thyroperoxidase (TPO), gene 54314. The assay is described as follows: CCTE_Simmons_AUR_rTPO: CCTE's Amplex UltraRed Assay for Thyroperoxidase (TPO) Inhibition, Simmons Lab (AID 2283662).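 For AC50: potency for loss of signal meaning inhibition of peroxidase activity.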 An outline of the steps:
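Rat thyroid microsomes (5 ug protein) with 25 uM Amplex UltraRed and 300 uM H2O2 in 200 mM phosphate buffer, 30 min at 37C in dark; fluorescence 544/590 nm. Eight concentrations, 5 nM–87.5 uM final, 0.5% DMSO, triplicate biological replicates.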

Structures are written as SMILES. Records with an inconclusive call do not appear. Active and inactive are the calls of the source. Rule for the calls: active = hit-call score of the fitted dose curve at least 0.9, where 1 is the maximum; inconclusive = response in the unintended direction; inactive = score below 0.9.

With `CCCCCCCCCCCCCCC`, the compound was classed as inactive in assay [1], in assay [2], in assay [3], in assay [4], in assay [5] and in [6]. The outcome in assay [7], in [8], in assay [9], in assay [10], in [11] and in [12] was inactive. The result in assay [13] and in assay [14] was inactive.
With `Cc1[nH]nc2c1N=C(c1ccccc1Cl)c1cc([N+](=O)[O-])ccc1N2`, the outcome in assay [1], in assay [3], in [4], in assay [5], in assay [6] and in assay [7] was inactive. Also, the compound was classed as inactive in assay [8], in assay [9], in [10], in assay [15], in assay [11] and in assay [12]. In addition, the result in assay [13] and in assay [14] was inactive. In assay [16], the concentration at half-maximal activity (AC50) is 2.9 µM (active).
For the compound `CCCCCCCCCCCC`, in assay [16], the AC50 was 43.8 µM (active).
Same read-out and setting: as for `Cc1cc(C(C)(C)C)c(O)c(C(C)(C)C)c1`, the figure is 2.84 µM (active).
Turning to `NC(=NCCCCCCN=C(N)/N=C(\N)Nc1ccc(Cl)cc1)/N=C(\N)Nc1ccc(Cl)cc1`, the result in assay [16] was inactive.
In the case of `OCC(CO)(CBr)CBr`, the compound was called inactive in assay [1], in assay [2], in assay [3], in [4], in assay [5] and in assay [6]. Further, the outcome in [7], in assay [8], in assay [9], in assay [10], in assay [15] and in assay [11] was inactive. In addition, the compound was classed as inactive in assay [12], in [13] and in assay [14].
`Cc1cc(C(=C2C=CC(=Nc3ccc(S(=O)(=O)O)cc3)C=C2)c2ccc(Nc3ccc(S(=O)(=O)O)cc3)cc2)cc(S(=O)(=O)O)c1N`: in assay [16], the half-maximal activity concentration (AC50) was 29.4 µM (active).
With `CC(=O)Nc1ccc(O)cc1`, the compound was classed as inactive in [1], in [2], in assay [3], in assay [4], in assay [5] and in assay [6]. Further, the outcome in assay [7], in [8], in assay [9], in [10], in assay [15] and in [11] was inactive. Besides, the result in assay [12] and in assay [13] was inactive.
In the case of `CCCCC(CC)C(=O)O` (configuration not stated), the compound was classed as inactive in [1], in [3], in [4], in assay [5], in [6] and in [7]. The compound was called inactive in assay [9], in assay [15] and in assay [14].
As for `O=C1OC2(c3ccccc31)c1cc(I)c(O)c(I)c1Oc1c2cc(I)c(O)c1I`, the AC50 in assay [16] is 16 µM (active).
Turning to `CCCCCCCCCCCCOS(=O)(=O)O`, the compound was called inactive in [1], in assay [2], in assay [3], in assay [4], in assay [5] and in assay [6]. Moreover, the compound was called inactive in [7], in assay [8], in [9], in assay [10], in assay [15] and in [11]. Further, the compound was called inactive in assay [12] and in [13].
Consider `CS(=O)(=O)c1ccc([C@@H](CC2CCCC2)C(=O)Nc2cnccn2)cc1Cl`, for which the result in assay [1], in assay [2], in assay [3], in [4], in assay [5] and in [6] was inactive. Also, the call in assay [9], in assay [10], in assay [15], in [11], in assay [13] and in assay [14] was inactive.
As for `Cc1cc(Cc2cc(C)cc(C(C)(C)C)c2O)c(O)c(C(C)(C)C)c1`, the AC50 in assay [16] was 1.04 µM (active).
`COc1cc([N+](=O)[O-])ccc1N`: the result in assay [16] was inactive.
Regarding `O=C(CCCN1CCC(O)(c2ccc(Cl)cc2)CC1)c1ccc(F)cc1`, the AC50 in assay [1] was 5.66 µM (active); in assay [2], 4.96 µM (active); in assay [3] it was 2.46 µM (active); in assay [4], 5.66 µM (active); in assay [6], 3.98 µM (active); in assay [7], 4.16 µM (active). For the same compound, the AC50 in [9] is 5.92 µM (active). For the same compound, the result in assay [5], in assay [8], in [10], in [15], in [11] and in [12] was inactive. Also, the compound was classed as inactive in assay [13] and in assay [14].
For `CCCCCCc1ccc(N)cc1`, in assay [16], the half-maximal activity concentration (AC50) was 0.0476 µM (active).
On to `CCc1cccc(CC)c1N(COC)C(=O)CS(=O)(=O)O`, for which the outcome in assay [16] was inactive.
